Data taken from the supplement of paper PMC7156485.
Several values for one entry are separate records, joined by “and”; a condition that tells them apart may be missing. Equal values may be shown once. Where a name gives a salt, the structure may show the parent alone. ± gives the standard deviation of the averaged measurements.

Experiments:
Conditions in all cases: concentration: 10 µM; 24 h
HCC1569 [1] = test: cell number relative to DMSO (% of DMSO); higher = more cells (less growth inhibition / toxicity)
In short: (§1)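 Cell number or H1.0 nuclear intensity appears as percent of the plate control, based on the median of replicates. Measurements came from HCC1569 and TDF cells exposed in triplicate to compounds at 10 µM for 24 h at 37 °C, then imaged in six fields per well at ×10. Positional effects were smoothed out of HCC1569 values.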

TDF [2] = test: as above
In short: as §1

TDF [3] = test: H1.0 immunofluorescence intensity relative to DMSO (% of DMSO); higher = stronger H1.0 induction, active = 120 or more
In short: as §1

HCC1569 [4] = test: H1.0 immunofluorescence intensity relative to DMSO (% of DMSO); higher = stronger H1.0 induction, active = 140 or more
In short: as §1
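For H1.0 immunofluorescence intensity relative to DMSO in this document: TDF is a line of transformed human dermal fibroblasts of mesenchymal origin.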
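For cell number relative to DMSO in this document: TDF denotes transformed human dermal fibroblasts of mesenchymal origin.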

SMILES	cell number (HCC1569 [1])	cell number (TDF [2])	H1.0 immunofluorescence intensity (TDF [3])	H1.0 immunofluorescence intensity (HCC1569 [4])
Clc1ccc(C(Cn2ccnc2)OCc2csc3c(Cl)cccc23)c(Cl)c1 (stereo unspecified) [Sertaconazole]	95	97.9	91.4 (inactive)	114 (inactive)
CN(C)CCC(CSc1ccccc1)Nc1ccc(S(=O)(=O)NC(=O)c2ccc(N3CCN(Cc4ccccc4-c4ccc(Cl)cc4)CC3)cc2)cc1[N+](=O)[O-] (stereo unspecified)	30.5	106	110 (inactive)	129 (inactive)
CCn1ccnc1CC1COc2ccccc2O1.Cl (stereo unspecified) [Imiloxan hydrochloride]	103	105	88 (inactive)	100 (inactive)
O=C(O)c1ccccc1Nc1cccc(OCc2ccc3ccccc3n2)c1	104	97.2	91.5 (inactive)	106 (inactive)
CCCCCCCCCCCCC(O)C(=O)O (stereo unspecified) [2-Hydroxymyristic acid]	103	103	95.6 (inactive)	102 (inactive)
Cl.O=C(CNC(=O)c1cccc(C(F)(F)F)c1)N[C@@H]1CCN(Cc2ccc(Cl)cc2)C1	89.9	96.8	89.1 (inactive)	134 (inactive)
Nc1cc(-c2ccncc2)c[nH]c1=O [amrinone]	99.8	105	100 (inactive)	114 (inactive)
O[C@@H]1[C@@H](O)[C@H](OC/C=C/c2ccccc2)O[C@H](CO[C@@H]2OC[C@H](O)[C@H](O)[C@H]2O)[C@H]1O	97	103	100 (inactive)	90.3 (inactive)
O=c1oc2c(O)c(O)cc3c(=O)oc4c(O)c(O)cc1c4c23 [Ellagic acid]	102	106	102 (inactive)	90.6 (inactive)
CC1=NC(=NNc2cc(S(=O)(=O)[O-])c3cc([N+](=O)[O-])cc(S(=O)(=O)[O-])c3c2)C(COP(=O)([O-])[O-])=C(C=O)C1=O.[Na+].[Na+].[Na+].[Na+] [PPNDS tetrasodium]	104	115	91 (inactive)	100 (inactive)
O=C(NCCCNc1nc(Nc2cccc(NC(=O)N3CCCC3)c2)ncc1I)c1cccs1	62	42.3	114 (inactive)	134 (inactive)
COc1ccc(C=CC(=O)Nc2ccccc2C(=O)O)cc1OC [Tranilast]	99.2 ± 2.1	103 ± 4.7	92.9 (inactive)	102 (inactive)
Fc1ccc(-c2nc3n(c2-c2ccncc2)CCS3)cc1	95.4	108	92.3 (inactive)	107 (inactive)
O=C1C(=O)c2ccccc2C(O)=C1C1CCC(c2ccc(Cl)cc2)CC1 (stereo unspecified) [Atovaquone]	100	99	95 (inactive)	108 (inactive)
CC(C)COCC(CN(Cc1ccccc1)c1ccccc1)N1CCCC1.Cl (stereo unspecified) [Bepridil hydrochloride]	99.7	103	92.8 (inactive)	88.7 (inactive)
CNNCc1ccc(C(=O)NC(C)C)cc1 [Procarbazine]	102	106	92.4 (inactive)	108 (inactive)
Clc1ccc(C(Cn2ccnc2)OCc2csc3c(Cl)cccc23)c(Cl)c1.O=[N+]([O-])O (stereo unspecified)	88.9	100	96.8 (inactive)	119 (inactive)
COc1cc2ncnc(Nc3ccc(Cl)cc3Cl)c2cc1OC [Ste11 MAPKKK Activation Inhibitor]	83.8	97.5	89.8 (inactive)	130 (inactive)
COC(=O)C1C(O)CCC2CN3CCc4c([nH]c5ccccc45)C3CC21 (stereo unspecified) [Corynanthine]	106	94.3	102 (inactive)	95.3 (inactive)
CCCCCC=CCC=CCC=CCC1OC1CCCC(=O)O (stereo unspecified) [5,6-Epoxyeicosatrienoic acid]	101	108	89.4 (inactive)	103 (inactive)
O=C(Nc1ccc(Cl)cc1)Nc1cccc(-c2cccc(N3CCCC3)n2)c1	96	87.5	98.6 (inactive)	114 (inactive)
CC(C)=CCC[C@@H](C)[C@H]1CC[C@H]2[C@@H]3CC=C4C[C@@H](O)CC[C@]4(C)[C@H]3CC[C@]12C [(3beta)-cholesta-5,24-dien-3-ol]	103	88.8	96 (inactive)	101 (inactive)
COC1(NC(=O)CSCC#N)C(=O)N2C(C(=O)[O-])=C(CSc3nnnn3C)CSC21.[Na+] (stereo unspecified) [Cefmetazole sodium]	101	110	91.2 (inactive)	89.6 (inactive)
CC(C)NCC(O)c1cc(O)cc(O)c1.CC(C)NCC(O)c1cc(O)cc(O)c1.O=S(=O)(O)O (stereo unspecified) [Metaproterenol hemisulfate]	102	106	92.1 (inactive)	93.4 (inactive)
CCOC(=O)C12CC1C(=NO)c1ccccc1O2 (stereo unspecified)	100	105	93.9 (inactive)	97.2 (inactive)

SMILES	cell number (HCC1569 [1])	cell number (TDF [2])	H1.0 immunofluorescence intensity (TDF [3])	H1.0 immunofluorescence intensity (HCC1569 [4])
CCCCCC=CCC=CCC=CCCCCC(=O)O [γ-Linolenic acid (18:3 n-6)]	99.3	96.9	96.6 (inactive)	98.8 (inactive)
CNCCCN1c2ccccc2CCc2ccccc21.Cl [Desipramine hydrochloride]	102	97.5	98.7 (inactive)	92.6 (inactive)
NC(CS(=O)O)C(=O)O [L-Cysteinesulfinic Acid]	102	113	96.7 (inactive)	92.3 (inactive)
N#CC(=Cc1ccc(O)cc1)C(N)=C(C#N)C#N [Tyrphostin AG 112]	101	109	95.7 (inactive)	81 (inactive)
CC12CCC3c4ccc(O)cc4CCC3C1CC(O)C2O (stereo unspecified) [Estriol]	98.5	97.8	101 (inactive)	113 (inactive)
CC(=O)OCC1(O)CC23CCC4c5ccoc5CCC4(C)C2CCC1C3 (stereo unspecified) [Cafestol acetate]	103	98.6	97.6 (inactive)	98.4 (inactive)
O=C1c2c(O)cc(O)cc2OC(c2ccc(O)c(O)c2)C1O (racemic)	108	109	87.5 (inactive)	103 (inactive)
CCC(NC(C)C)C(O)c1ccc(O)c(O)c1.CS(=O)(=O)O (stereo unspecified) [Isotharine mesylate]	103	112	92.8 (inactive)	91.5 (inactive)
O=c1[nH]nc(Sc2ncc([N+](=O)[O-])s2)n1-c1ccc2c(c1)OCCO2	58.3 and 32.2	90.9 and 81.2	103 (inactive) and 102 (inactive)	137 (inactive) and 134 (inactive)
Cc1onc(-c2ccccc2)c1C(=O)NC1C(=O)N2C1SC(C)(C)C2C(=O)[O-] (stereo unspecified) [Oxacillin]	99.8	105	91.4 (inactive)	111 (inactive)
COc1cc(CC(=O)O)ccc1O [4-Hydroxy-3-methoxyphenylacetic acid]	105	106	102 (inactive)	97 (inactive)
O=C1OC(C(O)CO)C(O)=C1O (stereo unspecified) [Ascorbic acid]	100	103	94 (inactive)	95.2 (inactive)
NCCCS(=O)(=O)[O-].[Na+] [3-Amino-1-propanesulfonic acid sodium]	94.4	99.3	93.2 (inactive)	91.9 (inactive)
COc1ccc(S(=O)(=O)Nc2nc(-c3cccc([N+](=O)[O-])c3)cs2)cc1OC	102	92.4	102 (inactive)	97.7 (inactive)
CCN(CC)CCCCN1c2ccccc2Oc2ccc(Cl)cc21.Cl	88.8	86.3	110 (inactive)	159 (active)
COc1ccc2[nH]c(S(=O)Cc3ncc(C)c(OC)c3C)nc2n1 (stereo unspecified) [Tenatoprazole]	103	104	106 (inactive)	100 (inactive)
Clc1ccc(C(c2ccccc2Cl)C(Cl)Cl)cc1 (stereo unspecified) [1-(2-Chlorophenyl)-1-(4-chlorophenyl)-2,2-dichloroethane]	96.1	106	98.3 (inactive)	92.9 (inactive)
COc1ccc2c(c1OC)C(=O)OC2C1c2c(cc3c(c2OC)OCO3)CCN1C (racemic)	98.6	96.2	105 (inactive)	94.1 (inactive)
COc1c(O)c2c(=O)cc(OC)c3c4c(OC)cc(=O)c5c(O)c(OC)c6c(c(c1CC(C)(O)C6C(C)=O)c23)c54 (stereo unspecified) [Hypocrellin A]	75.8	67.1	97.2 (inactive)	108 (inactive)
O=C(Oc1cc(S(=O)(=O)c2ccccc2)ccc1[N+](=O)[O-])c1ccc(Cl)cc1 [2-nitro-5-(phenylsulfonyl)phenyl 4-chlorobenzoate]	99.5	87.8	96.7 (inactive)	111 (inactive)
CCCCCCCCCCCCCCCCCCCCCCCC(=O)O [Tetracosanoic acid]	99.5	104	98 (inactive)	104 (inactive)
CC(N)C1CCC(C(=O)Nc2ccncc2)CC1.Cl.Cl.O (stereo unspecified)	109	104	97.1 (inactive)	102 (inactive)
Cc1cc(CS(=O)(=O)c2ccccc2)cc(OCc2ccc(CN3CCC[C@@H]3CO)cc2)c1 [PF-543 hydrochloride]	95.8	90.2	102 (inactive)	122 (inactive)
C[C@H]1CN(C[C@H](Cc2ccccc2)C(=O)NCC(=O)O)CC[C@@]1(C)c1cccc(O)c1	94.4	102	88.5 (inactive)	107 (inactive)
